For 40 compounds, Potency results are on record in PubChem BioAssay (NCATS).

The structures appear in SMILES notation. Results filed as inconclusive are left out. A call without a number means that no potency is given here. Active and inactive are the calls of the source. Calls follow the shape of the dose curve; as a rule, active = well fitted inhibition curve with a large enough effect; inconclusive = small, poorly fitted or top-dose-only effect; inactive = no such curve, though single readings can be large or run the other way.

The assay can be described thus: qHTS to identify inhibitors of the type 1 interferon - major histocompatibility complex class I in skeletal muscle: primary screen against the NCATS Mechanism Interrogation Plate v5.0 (MIPE) Libary (AID 1347411). Also: nearly all actives have a fitted effect of over 65% in size. The essentials: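 IFN-beta-driven (4 ng/ml) HLA-B-HiBit expression in CRISPR-tagged C25cl48 myoblasts; compounds 11-pt, 1:3, max 46 uM, 24 hr exposure; lytic NanoLuc complementation luminescence.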
On the technique in general: In qHTS, concentration-response curves come from the screen itself.
Potency is read from the fitted curve at half-maximal effect.

With `CN1C(=O)C[C@H](C(=O)N[C@@H](Cc2cnc[nH]2)C(=O)N2CCC[C@@H]2C(N)=O)NC1=O`, the Potency result is “inactive”. In the case of `CC[C@H](C)C(=O)O[C@H]1C[C@H](O)C=C2C=C[C@H](C)[C@H](CC[C@@H](O)C[C@@H](O)CC(=O)O)[C@H]21`, the Potency result is “inactive”. Turning to `Cc1cccc(Nc2nc(N[C@@H]3CCCC[C@H]3N)ncc2C(N)=O)c1`, the Potency was 13.1 µM (active). For the compound `CNC(=O)c1c(-c2ccc(F)cc2)oc2cc(N(CCO)S(C)(=O)=O)c(C3CC3)cc12`, the Potency result was “inactive”. `Cn1cc(-c2ccc3nnc(Sc4ccc5ncccc5c4)n3n2)cn1`: the Potency result was “inactive”. Consider `Cc1cc2c(cc1C1(c3ccc(C(=O)O)cn3)CC1)C(C)(C)CCC2(C)C`, for which the Potency entry was “inactive”. In the case of `CN[C@@H]1CN(c2ccc3c(=O)c(C(=O)O)cn(-c4nccs4)c3n2)C[C@@H]1OC` it was 5.09 µM (active); in that of `Cc1nc2c([nH]1)CCN(C(=O)c1ccc(NC(=O)c3ccccc3-c3ccccc3)cc1)c1ccccc1-2`, “inactive”.

Take `CCNC(=O)c1noc(-c2cc(C(C)C)c(O)cc2O)c1-c1ccc(CN2CCOCC2)cc1`: the Potency was 0.0415 µM (active). The same measure for `CCCCC(F)(F)[C@@]1(O)CC[C@H]2[C@H](CC(=O)[C@@H]2CCCCCCC(=O)O)O1`: “inactive”; for `C[C@@]1(c2cc(-c3cncnc3)c(F)cc2F)CCSC(N)=N1`: “inactive”. In the case of `CCOC(=O)N1c2ccc(C(F)(F)F)cc2[C@@H](N(Cc2cc(C(F)(F)F)cc(C(F)(F)F)c2)C(=O)OC)C[C@H]1CC` it was “inactive”; in that of `c1ccc(-c2oc3ncnc(NC[C@@H]4CCCO4)c3c2-c2ccccc2)cc1`, “inactive”. Regarding `CC(C)Oc1cc(Nc2nc(N[C@@H](C)c3ccc(F)cn3)ncc2Cl)[nH]n1`, the Potency is 1.65 µM (active). In the case of `O=C(Nc1ccc(OC(F)(F)F)cc1)c1sccc1NCc1ccnc2ccccc12` it was “inactive”; in that of `Nc1ccn([C@@H]2O[C@H](CO)[C@@H](O)[C@H]2O)c(=O)n1`, “inactive”; in that of `CC[C@H](C=C[C@@H](C)[C@H]1CC[C@H]2[C@@H]3CC=C4C[C@@H](O)CC[C@]4(C)[C@@H]3CC[C@]12C)C(C)C`, “inactive”. As for `COC(=O)N1CCN(Cc2cccc(NC(=O)Nc3ccc(C)nc3)c2F)CC1`, the Potency entry was “inactive”. On to `Cc1cc(NC(=O)Nc2ccc(N(C)C)cc2)c2cc(F)cc(F)c2n1`, for which the Potency result was “inactive”. The same measure for `COc1ccc2c(c1)c(C1=C(c3c[nH]c4ccccc34)C(=O)NC1=O)cn2CCCN(C)C`: 20.8 µM (active); for `Cn1c(=O)c(Oc2ccc(F)cc2F)cc2cnc(NC3CCOCC3)nc21`: “inactive”. In the case of `O=C(c1ccc(C(=O)N2CCC(N3CCCC3)CC2)c(Nc2ccccc2)c1)N1CCC(N2CCCC2)CC1` it was “inactive”. In the case of `O=C(O)c1nc(=O)[nH]c(=O)[nH]1` it was “inactive”; in that of `c1ccc(CNc2nc(N3CCOc4ccccc43)nc3c2CCCC3)cc1`, “inactive”. As for `CC(C)(F)C[C@H](N[C@@H](c1ccc(-c2ccc(S(C)(=O)=O)cc2)cc1)C(F)(F)F)C(=O)NC1(C#N)CC1`, the Potency entry was “inactive”. Consider `CC(C)[C@H](O)C(=O)N[C@@H](C)C(=O)N[C@@H]1C(=O)N(C)CCc2ccccc21`, for which the Potency entry was “inactive”. In the case of `N#Cc1c(N(CC(=O)O)CC(=O)O)sc(C(=O)O)c1CC(=O)O` it was “inactive”; in that of `CC1CNc2c(cccc2S(=O)(=O)N[C@@H](CCCN=C(N)N)C(=O)N2CC[C@@H](C)C[C@@H]2C(=O)O)C1` (stereo not given in full), “inactive”; in that of `Cc1cc(-c2ncc(CC(=O)Nc3ccc(-c4cnccn4)cn3)cc2C)ccn1`, “inactive”. The same measure for `OC1CCC(Nc2ncc3nc(Nc4c(F)cc(F)cc4F)n([C@@H]4CCOC4)c3n2)CC1` (stereo not given in full): “inactive”; for `CCCCCCCCCCCCCCCC(=O)O[C@H]1[C@@H](O)[C@@H](O)[C@@H]([C@H](NC(=O)[C@@H]2C[C@@H](CCC)CN2C)[C@H](C)Cl)O[C@@H]1SC`: “inactive”.

Regarding `O=C(NCCCCN1CCOCC1)c1cc2ccccc2o1`, the Potency result was “inactive”. The same measure for `COc1ccc(-c2oc3c(CC=C(C)C)c(O)cc(O)c3c(=O)c2O)cc1`: “inactive”. The same measure for `CN1CCN2c3ncccc3Cc3ccccc3C2C1` (stereo not given): “inactive”; for `Cc1cnc(-c2cc(N3CCN(C(=O)CCS(C)(=O)=O)CC3)ncc2Cl)c(C)c1`: “inactive”; for `COC1CCC(C(=O)c2ccc3nc4c(cc3c2)CCCO4)CC1` (stereo not given): “inactive”. As for `Cc1ccc2c(=O)c3cccc(CC(=O)O)c3oc2c1C`, the Potency result is “inactive”. The same measure for `CCC(c1ccc(O)cc1)C(CC)c1ccc(O)cc1` (stereo not given): “inactive”; for `O=C(O)C1=CC(O)C(O)[C@H](O)C1` (stereo not given in full): “inactive”. As to `CCOc1ccccc1N=Nc1c(C)[nH]n(-c2nc(-c3ccccc3)cs2)c1=O`, the Potency result is “inactive”.
